According to the supplement of paper PMC11219838:

What follows are molecules tested on Caenorhabditis elegans L1 (N2) (assay: survival and reproduction score of C. elegans L1 (0: 0-10 living worms, 1: 11-20, 2: 21-50, 3: >50, 4: overgrown) (score 0-4); higher = more worms, less nematicidal, active = 1 or less; extreme values may be limits of the assay). Settings: 60 µM; 6 days; temperature: 20 °C.
Method in brief: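 Worm survival and reproduction were recorded as an ordinal score of living worms per well, read under a dissection microscope. Each 96-well well held about 20 synchronized C. elegans N2 L1s with E. coli HB101 in liquid NGM and compound at 60 µM final (0.6% v/v DMSO), sealed and shaken at 200 rpm, 20 °C, for 6 days. Scores ranged from 0 (0–10 worms) to 4 (overgrown, starved) and were the mean of two biological replicates.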
Cc1ccccc1-c1nnc(SCc2ccccc2Cl)o1 was tested, and the “survival and reproduction score” value was 4 (inactive).
In the case of Cc1ccccc1CSc1nnc(-c2ccncc2)o1, the “survival and reproduction score” value is reported as 4 (inactive).
For Cc1ccc(C)c(OCc2nc(-c3cccnc3)no2)c1, the “survival and reproduction score” value was 4 (inactive).
O=C(CSc1nnc(-c2ccco2)o1)Nc1cc(Cl)ccc1Cl was tested, and the “survival and reproduction score” value was 4 (inactive).
With c1ccc(-c2noc(C3COc4ccccc4O3)n2)cc1 (stereo not drawn) the “survival and reproduction score” value was 0 (active).
In the case of O=C(CSc1nnc(-c2ccccc2)o1)Nc1cccc(C(F)(F)F)c1, the “survival and reproduction score” value is reported as 4 (inactive).
In the case of Cc1cccc(-c2noc(-c3ccccc3F)n2)c1, the “survival and reproduction score” value is reported as 4 (inactive).
Cc1ccc(NC(=O)CSc2nnc(-c3ccco3)o2)cc1Cl was tested, and the “survival and reproduction score” value was 4 (inactive).
In the case of Cc1ccccc1-c1noc(COc2ccc(Cl)cc2Cl)n1, the “survival and reproduction score” value is reported as 4 (inactive).
For COc1ccc(-c2nc(-c3ccc(C(F)(F)F)cc3)no2)cc1, the “survival and reproduction score” value was 4 (inactive).
With O=C(CSc1nnc(-c2ccc(Cl)cc2)o1)NC1CC2CCC1C2 (stereo not drawn) the “survival and reproduction score” value was 4 (inactive).
For Clc1ccc(OCc2nc(-c3ccncc3)no2)cc1, the “survival and reproduction score” value was 4 (inactive).
Cc1ccc(-c2nc(-c3ccc(C(F)(F)F)cc3)no2)cc1 was tested, and the “survival and reproduction score” value was 0 (active).
Cc1ccc(-c2nnc(SCC(=O)Nc3cc(C)ccc3C)o2)cc1 was tested, and the “survival and reproduction score” value was 4 (inactive).
In the case of Cc1ccc(-c2nnc(SCC(=O)Nc3c(C)cc(C)cc3C)o2)cc1, the “survival and reproduction score” value is reported as 4 (inactive).
Cc1ccccc1-c1noc(-c2ccccc2C(=O)NCc2ccccc2)n1 was tested, and the “survival and reproduction score” value was 4 (inactive).
CCc1ccc(OCc2nc(-c3cccnc3)no2)cc1 was tested, and the “survival and reproduction score” value was 4 (inactive).
For COc1ccccc1-c1nc(-c2ccc(C)cc2)no1, the “survival and reproduction score” value was 4 (inactive).
With Cc1ccc(-c2nc(C3CCCCC3)no2)cc1 the “survival and reproduction score” value was 0 (active).
With O=C(CSc1nnc(-c2ccco2)o1)Nc1ccccc1F the “survival and reproduction score” value was 4 (inactive).
With N#Cc1ccc(OCc2nc(-c3cccs3)no2)cc1 the “survival and reproduction score” value was 4 (inactive).
COC(=O)c1ccc(CSc2nnc(-c3cccnc3)o2)cc1 was tested, and the “survival and reproduction score” value was 4 (inactive).
With Cc1cnc(NC(=O)CSc2nnc(-c3cccc(Cl)c3)o2)s1 the “survival and reproduction score” value was 4 (inactive).
Cc1cccc(-c2nnc(SCC(=O)Nc3ccc(Br)c(C)c3C)o2)c1 was tested, and the “survival and reproduction score” value was 4 (inactive).
For Cc1ccccc1-c1noc(-c2ccccc2OCC(N)=O)n1, the “survival and reproduction score” value was 4 (inactive).
With O=C(CSc1nnc(-c2ccc(Br)cc2)o1)NC1CCCCC1 the “survival and reproduction score” value was 4 (inactive).
In the case of O=C(Nc1ccccc1-c1nc(-c2ccncc2)no1)c1cccc(Cl)c1, the “survival and reproduction score” value is reported as 4 (inactive).
With Cc1cc(OCc2nc(-c3cccnc3)no2)cc(C)c1Br the “survival and reproduction score” value was 4 (inactive).
With O=C(CSc1nnc(-c2ccco2)o1)Nc1cccc(C(F)(F)F)c1 the “survival and reproduction score” value was 4 (inactive).
For Clc1ccc(-c2noc(COc3ccccc3Cl)n2)cc1, the “survival and reproduction score” value was 4 (inactive).
For COc1ccc(OC(C)c2nc(-c3cccnc3)no2)cc1 (stereo not drawn), the “survival and reproduction score” value was 4 (inactive).
With CC(C)(C)c1ccc(-c2noc(COc3ccccc3)n2)cc1 the “survival and reproduction score” value was 4 (inactive).
COc1nc(C)ccc1-c1noc(-c2ccccc2Br)n1 was tested, and the “survival and reproduction score” value was 4 (inactive).
In the case of Cn1c(SCc2nc(-c3cccs3)no2)nnc1-c1ccco1, the “survival and reproduction score” value is reported as 4 (inactive).
With Cc1ccc(NC(=O)CSc2nnc(-c3ccncc3)o2)cc1Cl the “survival and reproduction score” value was 4 (inactive).
In the case of CCCCC(=O)Nc1ccccc1-c1nc(-c2ccccn2)no1, the “survival and reproduction score” value is reported as 4 (inactive).
With Cc1cccc(-c2noc(COc3cc(C)ccc3C)n2)c1 the “survival and reproduction score” value was 2 (inactive).
For Cc1ccc(-c2noc(-c3ccc(C)cc3Cl)n2)cc1, the “survival and reproduction score” value was 4 (inactive).
